Source: PubChem BioAssay AID1779 (Sanford-Burnham Center for Chemical Genomics, 2009)
Out of some 290,000 compounds screened, about 160 (0.055%) were called active. The entries come from a sample that favours actives as a whole. A number with no mark means an inactive call. Cut-off read from the data, not from the text of the source: active = inhibition above about 50%; inactive = the rest.

These molecules were tested against Tyrosine-protein phosphatase non-receptor type 22 (Homo sapiens) (UniProt Q9Y2R2) (assay: PTPN22 lymphoid phosphatase activity blockers – biochemical, fluorescence intensity, uHTS (AID 1779;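 note: plate controls were vehicle with enzyme for no effect and no enzyme for full effect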)). Conditions: recombinant LYP phosphatase, at 11.5 µM, hits give high values.
Tyrosine-protein phosphatase non-receptor type 22 (Homo sapiens), sequence (Q9Y2R2 whole entry, looked up): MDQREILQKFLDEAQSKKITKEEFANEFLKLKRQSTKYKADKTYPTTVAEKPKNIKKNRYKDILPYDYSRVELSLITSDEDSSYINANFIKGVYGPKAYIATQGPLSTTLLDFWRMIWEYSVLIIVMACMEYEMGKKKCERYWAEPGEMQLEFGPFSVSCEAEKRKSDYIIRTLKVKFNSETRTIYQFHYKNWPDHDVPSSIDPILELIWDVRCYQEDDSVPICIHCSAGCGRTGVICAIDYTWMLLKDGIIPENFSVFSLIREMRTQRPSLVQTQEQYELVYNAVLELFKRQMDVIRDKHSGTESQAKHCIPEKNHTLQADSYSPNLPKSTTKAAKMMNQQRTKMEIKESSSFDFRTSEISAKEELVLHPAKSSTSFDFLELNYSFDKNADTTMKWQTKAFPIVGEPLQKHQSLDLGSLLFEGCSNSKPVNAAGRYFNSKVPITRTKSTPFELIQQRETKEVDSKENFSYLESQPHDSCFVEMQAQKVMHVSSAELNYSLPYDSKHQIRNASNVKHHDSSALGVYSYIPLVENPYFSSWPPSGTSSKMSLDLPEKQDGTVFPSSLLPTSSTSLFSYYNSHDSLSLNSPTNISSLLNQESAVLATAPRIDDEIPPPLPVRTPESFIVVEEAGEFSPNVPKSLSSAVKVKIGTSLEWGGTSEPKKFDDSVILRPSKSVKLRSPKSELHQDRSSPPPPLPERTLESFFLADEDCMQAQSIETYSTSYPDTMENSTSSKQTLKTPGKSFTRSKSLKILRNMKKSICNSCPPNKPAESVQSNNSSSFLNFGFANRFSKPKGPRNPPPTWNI

Point of comparison: `CSC1=NCCN1CCOc1ccccc1`, inhibition -8.5%. Against it:
- CC1Cc2ccccc2N1C(=O)CCn1c(=O)oc2ccccc21 (configuration not stated) — higher, 5.2%
- COc1ccc(C(=O)n2ncc(C#N)c2N)cc1 — higher, -0.2%
- O=C(Cc1ccc([N+](=O)[O-])cc1)N1CCN(c2ccc([N+](=O)[O-])cc2)CC1 — higher, -5.9%
- O=C(Cc1cccs1)N1CCN(c2ccc(F)cc2)CC1 — higher, -8.1%
- CC(=O)OCC(=O)[C@@]1(O)CC[C@H]2[C@@H]3CCC4=CC(=O)C=C[C@]4(C)[C@H]3C(=O)C[C@@]21C — higher, -4.3%
- C[C@]12C=CC(=O)C=C1CC[C@@H]1[C@@H]2C(=O)C[C@@]2(C)[C@H]1CC[C@]2(O)C(=O)CO — higher, -5.9%
- CCN(CC)CCNC(=O)C1CCN(S(=O)(=O)N2CCCCC2)CC1 — higher, -7.2%
- COc1ccccc1N1CCN(C(=O)C2CCN(C(=O)c3ccccc3C)CC2)CC1 — lower, -10.9%
- COc1ccccc1N1CCN(C(=O)C2CCN(C(=O)c3cccc(Cl)c3)CC2)CC1 — higher, -6.5%
- O=C(Nc1ccc2c(c1)OCO2)c1ccccc1SCC(=O)N1CCCC1 — higher, 0.1%
- CCOc1cc(N2CCOCC2)c(OCC)cc1NC(=O)c1c(-c2ccccc2Cl)noc1C — higher, 2.6%
- CCSc1nnc(NC(=O)C2CC=CCC2C(=O)O)s1 (configuration not stated) — higher, 0.6%
- CCSc1nnc(NC(=O)C2CCCCC2)s1 — higher, -4.2%
- CS(=O)(=O)N(CC(=O)Nc1ccccc1Br)Cc1ccccc1 — higher, -4.5%
- CC1=N/C(=C/c2ccco2)C(=O)O1 — higher, -3.8%
- O=C1NC(c2ccc(Br)cc2)=N/C1=C/c1ccco1 — higher, 9.9%
- CCOC(=O)c1ccc(N2C(=O)C3C(/C=C/c4ccccc4)OC4(C(=O)c5ccccc5C4=O)C3C2=O)cc1 (configuration not stated) — higher, 7.3%
- CCOC(=O)c1cc(-c2cc(OC)c(OC)c(OC)c2)nc2c1c(=O)[nH]c(=O)n2Cc1ccccc1 — lower, -8.7%
- O=C(COc1ccc(Cl)cc1Cl)Nc1ccc(Cl)cn1 — higher, -4.3%
- COc1ccc(C(=O)Nc2ccc(Cl)cn2)cc1Cl — higher, 0.7%

`O=C(Cc1cccs1)N1CCN(c2ccc([N+](=O)[O-])cc2)CC1` was tested, and the inhibition was 70% (active).
For `CCOC1(C)OCC(=O)[C@]2(CCC3C4CCC5=CC(=O)C=CC5(C)C4C(=O)CC32C)O1` (some centres not stated), the inhibition was 55.8% (active).
For `COc1ccccc1N1CCN(C(=O)C2CCN(C(=O)c3ccccc3Cl)CC2)CC1`, the inhibition was 69.4% (active).
For `CCSc1nnc(NC(=O)C2CCCCC2C(=O)O)s1` (configuration not stated), the inhibition was 66.2% (active).
`O=C1OC(c2ccc(Br)cc2)=N/C1=C\c1ccco1` was tested, and the inhibition was 63.7% (active).
`CCOc1ccc(C(=O)Nc2ccc(Cl)cn2)cc1Cl` was tested, and the inhibition was 80.4% (active).
